A selection: hits, their analogues and other compounds. The true share with any hit is near 3.1%.
HIF-2a block – blocks HIF-2a reporter activity | hit rate 0.72% among 360,000 | 786-0 RCC cells HIF-2a reporter, luciferase luminescence, overnight | inhibition, % at 18.8 µM | AID 624352;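 active = inhibition of the luminescence signal of 40% or more relative to plate controls, in a single-dose primary screen at 18.75 µM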
PPC-1+TRAIL kill – PPC-1 cancer cell killing with TRAIL present; PPC-1 cells + TRAIL, ATPLite viability luminescence; cell killing (% activity), % at 4 µM or 5 µM; hit rate 0.41% among 220,000; AID 1443;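 active = cell killing above 50% in the first pass at 4 µM, then a duplicate retest at 5 µM averaging 50% or more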;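 also: plate controls were cells with TRAIL plus DMSO for no effect and medium-only wells lacking cells for full effect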
KKLEB tox – reduces viability of KKLEB cystic fibrosis airway cells; hit rate 0.36% among 360,000; AID 602141; activity change (cytotoxicity), % at 5 µM; KKLEB CF airway cells viability, ATPlite luminescence, overnight; stronger effect = lower value; cells stimulated with P. aeruginosa culture filtrate;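 active = corrected activity change at or below -50% at 5 µM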
C8 TRAIL sens – sensitizes caspase-8 expressing cells to TRAIL; NB7+C8 cells + TRAIL, ATPlite viability luminescence; inhibition (viability loss, TRAIL sensitization), % at 10 µM; hit rate 1% among 360,000; AID 624354;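 active = compounds causing at least 50% loss of cell viability in the single-dose screen, relative to plate controls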
CF NFkB inh – blocks PAF-induced NF-kB reporter in cystic fibrosis cells. KKLEB NF-kB-GFP reporter, GFP fluorescence overnight. inhibition, % at 5 µM. hit rate 0.86% among 360,000;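 active = at least 50% inhibition at 5 µM, scaled per plate between neutral and stimulator controls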;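 also: PAF is a Pseudomonas aeruginosa culture filtrate used as stimulus; plate controls were PAF-stimulated DMSO wells for no effect and unstimulated DMSO wells for full effect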
Peg3 prom inh – Peg3 promoter activity inhibition | inhibition, % at 20 µM | hit rate 1.7% among 360,000 | AID 588405 | HeLa PEG-Prom luciferase reporter, luminescence, overnight;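 active = inhibition of at least 50% at 20 µM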
Active calls of the source: *; nt = no result shown.

SMILES | HIF-2a block | PPC-1+TRAIL kill | KKLEB tox | C8 TRAIL sens | CF NFkB inh | Peg3 prom inh
CCOC(=O)N1CCN(C(=O)C[C@@H]2C[C@@]3(C(=O)OC)CC(C)(C)CC=C3N(Cc3ccccc3)C2=O)CC1 | 2 | nt | nt | 2 | nt | nt
COc1ccc(CNC(=O)C(c2ccc(C)o2)N(Cc2cccs2)C(=O)Cc2cccs2)cc1 (configuration not stated) | 5 | 9 | 3 | 4 | 10 | 60*
CCCCNc1c(-c2ccc(OC)c(SC(C)CC)c2)nc2ccc(C)cn12 (configuration not stated) | -34 | nt | -18 | 38 | 41 | 100*
CC(C)n1nc(C(=O)NNC(=O)c2ccc(OC(F)F)cc2)c2ccccc2c1=O | -4 | nt | -13 | 18 | -11 | 4
O=C(NCc1ccccc1Cl)c1ccc2sc([C@H]3C[C@H](O)[C@@H](CO)O3)nc2c1 | -17 | nt | 8 | -4 | -12 | -4
Oc1ccc(CN2CCc3ccccc3C2)c2cccnc12 | -13 | 22 | -14 | 17 | 17 | 94*
CCC(C)(C)c1ccc(Oc2cccc(C(=O)O)c2)cc1 | 25 | -4 | -5 | 18 | -12 | -209
COc1ccc(CCn2c(C)cc(C(=O)CCl)c2C)cc1OC | 11 | 5 | -7 | -1 | 11 | 61*
Cc1cc(C)c(OCCNCc2ccccc2)c(C)c1 | 7 | nt | -5 | 7 | 10 | -11
CCC1(CC)C(C#N)C(=O)NC(=O)C1C#N (configuration not stated) | 3 | nt | 14 | 28 | -29 | 0
N=c1n(Cc2ccc(Cl)cc2)c2ccccc2n1CC(O)COc1ccccc1 (configuration not stated) | -22 | 9 | -50 | 21 | 34 | 101*
C[C@]12c3[nH]c4cc(-c5ccco5)ccc4c3CCN1C(=O)[C@@H](CC(=O)NCc1ccco1)C[C@@H]2C(=O)N1CCCCC1 | 1 | nt | 2 | 4 | 3 | 17
COc1cc(C(=O)NCC(=O)NNC(=O)C2COc3ccccc3O2)cc(OC)c1OC (configuration not stated) | 7 | nt | -9 | 2 | 25 | 7
CC(=O)Nc1cccc(-c2cn3ccc(C)cc3n2)c1 | -145 | 27 | 10 | 47 | -44 | -224
CC1=CC2=NC(=O)/C(=C\c3ccc(-c4cccc(Cl)c4)o3)C(=N)N2O1 | 12 | -14 | -10 | -16 | 4 | 57*
COCc1cc(C)nc(OCC(=O)N/N=C/c2ccc(-c3cc([N+](=O)[O-])ccc3Cl)o2)c1C#N | 2 | nt | -17 | 6 | 8 | 54*
O=c1c2ccccc2sn1-c1ccc(Cl)cc1 | -240 | nt | -10 | -9 | 64* | -128
O=C(COc1ccc(Cl)cc1)N(Cc1ccccc1)c1nc(-c2ccccc2)cs1 | 13 | 8 | -2 | 17 | 3 | 55*
Cc1ccccc1S(=O)(=O)Cc1ccc(C(=O)N2CC(C)CC(C)C2)o1 (configuration not stated) | -9 | -14 | 4 | -5 | 4 | 5
C=CCN(C(=O)CSc1nc2c(sc3ccccc32)c(=O)n1CCN(CC)CC)c1ccccc1 | -8 | -5 | -13 | 13 | 11 | 64*
CC(C)Oc1ccc(S(=O)(=O)N2CCOCC2)cc1NC(=O)CSC(=S)N1CCCC1 | 17 | nt | 11 | 7 | -6 | 22
CN(C)c1nc(N/N=C\c2ccc(Cl)c([N+](=O)[O-])c2)nc(Nc2ccc(F)cc2)n1 | -37 | nt | 5 | -2 | -10 | 65*
CSc1ccc2c(c1)N(CCC1CCCCN1C)c1ccccc1S2 (configuration not stated) | -19 | 20 | -9 | 15 | 29 | 99*
COC(=O)c1ccc2c(c1)C(NC(C)=O)CCc1cc(OC)c(OC)c(OC)c1-2 (configuration not stated) | 23 | nt | -13 | 1 | 59* | -40
CCOC(=O)c1c(O)c2cc(Cl)ccc2n(CC)c1=O | 16 | 12 | -6 | -4 | 15 | 18
SMILES | HIF-2a block | PPC-1+TRAIL kill | KKLEB tox | C8 TRAIL sens | CF NFkB inh | Peg3 prom inh
O[C@@H](c1cc(C(F)(F)F)nc2c(C(F)(F)F)cccc12)[C@H]1CCCCN1 | 0 | nt | -10 | 22 | 16 | 103*
CC(C)c1ccc(-c2nnn(CCC(=O)O)n2)cc1 | 89* | 35 | 3 | -2 | -10 | 31
O=C(Nc1ccc(NC(=O)C2CC2)cc1)c1ccco1 | -167 | nt | -2 | 55* | -19 | -216
CCOC(=O)/C=c1\s/c(=C\c2ccc3cc(OC)ccc3c2)c(=O)n1CC(=O)NCC1CCCO1 (configuration not stated) | 9 | 23 | -8 | 20 | -3 | 61*
CCCCCCCCC(c1nc2ccccc2[nH]1)N1CCN=C1c1cc2ccccc2[nH]1 (configuration not stated) | 29 | nt | -26 | 87* | 14 | 100*
OC[C@@H]1CN(Cc2ccco2)C[C@H](n2cnc3c(NCc4ccc(F)cc4)ncnc32)O1 | -1 | nt | 10 | 3 | -20 | 17
CC(C)(C)NC(=O)CCN(/N=C/c1ccccc1O)C1=NS(=O)(=O)c2ccccc21 | 25 | nt | 0 | 3 | 2 | 33
COc1ccc(Nc2c3ccccc3nc3ccccc23)cc1 | 33 | nt | -7 | 10 | -73 | 78*
Cc1ccc(OC2CCN(C(=O)[C@H]3O[C@@H](n4ccc(N)nc4=O)[C@H](O)[C@@H]3O)CC2)cc1 | 3 | nt | 5 | -12 | 2 | -23
CCOC(=O)C1CCCN(S(=O)(=O)c2cnc(Cl)c(Br)c2)C1 (configuration not stated) | 13 | nt | -4 | 36 | -12 | 24
COc1ccccc1-c1nn2c(-c3ccc(C(C)(C)C)cc3)nnc2s1 | nt | 8 | nt | nt | nt | nt
COc1cc(CNCCc2c[nH]c3ccccc23)ccc1OCc1ccc(F)cc1 | 3 | 27 | -18 | -14 | 9 | 112*
Cc1cccc(Nc2nc(N)c([N+](=O)[O-])c(N3CCCC(C)C3)n2)c1 (configuration not stated) | -14 | 20 | -18 | 9 | 42 | 55*
COc1ccc(N(C(=O)Cc2cccs2)C(C(=O)NC2CCCC2)c2ccncc2)cc1 (configuration not stated) | -11 | nt | -3 | 5 | 3 | -4
COc1ccc(NS(=O)(=O)c2cccs2)cc1S(=O)(=O)N1CCOCC1 | 2 | nt | 0 | -16 | -6 | 13
CCCS(=O)(=O)NC(=O)C1(C)CCCN(C(=O)c2cc(OC)c(OC)c(OC)c2)C1 (configuration not stated) | 10 | nt | -10 | -3 | 8 | 2
CCc1c(C)[nH]c2c(C)cccc2c1=O | 3 | 3 | -6 | 52* | -4 | 2
Cc1ccc(Nc2nc3ccccc3s2)c(C)c1 | -130 | 37 | -13 | 55* | -7 | -206
CCc1c(C)c2ccc(OCC(=O)NCC3CCC(C(=O)O)CC3)c(C)c2oc1=O (configuration not stated) | 12 | nt | 2 | -6 | -1 | 6
CC(=O)Nc1nc(C)c(-c2csc(Nc3ccc(O)cc3)n2)s1 | 0 | 11 | -17 | 25 | 78* | 37
